AmpC inh detg = inhibitors of E. coli AmpC beta-lactamase with detergent; Potency, µM (series often up to 114 µM), for inactives: top-dose activity change, negative = inhibition, hits mostly inhibitors; AID 485294; 0.041% of 370,000 active; AmpC hydrolysis of nitrocefin, absorbance 480 nm, 0.01% Triton; P00811;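 further: 0% = no-compound wells and -100% = no-enzyme wells; nearly all actives have a fitted effect of over 25% in size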
Target sequence (P00811 whole entry, looked up): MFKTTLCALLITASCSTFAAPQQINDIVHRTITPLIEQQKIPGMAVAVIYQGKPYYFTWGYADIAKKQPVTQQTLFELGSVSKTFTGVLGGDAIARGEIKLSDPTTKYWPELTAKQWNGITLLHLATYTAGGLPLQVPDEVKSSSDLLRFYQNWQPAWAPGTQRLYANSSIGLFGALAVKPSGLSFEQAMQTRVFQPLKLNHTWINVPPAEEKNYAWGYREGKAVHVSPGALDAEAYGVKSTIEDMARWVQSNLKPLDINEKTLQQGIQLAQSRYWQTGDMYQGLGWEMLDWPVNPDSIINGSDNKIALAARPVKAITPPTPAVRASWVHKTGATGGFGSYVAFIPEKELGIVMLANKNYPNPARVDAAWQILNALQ
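AmpC (5.3 nM in the dispensed reagent) in 20 mM phosphate pH 7.0 with 0.01% (detergent screen) or 0.0001% Triton X-100 was preincubated with compounds for 15 min at room temperature. Nitrocefin was then added from an 800 uM solution, and hydrolysis was followed at 480 nm.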
LASV entry inh = inhibitors of Lassa virus binding or cell entry; Lassa virus pseudotype entry inhibition, cell reporter; Potency, µM (titrated, usually from 37.9 µM), for the others: top-dose activity change, negative = inhibition, most hits filed as inhibitors; 1.2% of 300,000 active; AID 540256; calls by dose curve; tested in HEK293 cells; further: nearly all actives have a fitted effect of over 50% in size
AMA1 RON2 block = inhibitors of Plasmodium falciparum AMA1-RON2 interaction | AID 720542 | AlphaScreen AMA1-biotinylated RON2 peptide binding | Potency, µM (series often up to 58.2 µM), inactives show top-dose activity change, negative = inhibition, usual class: inhibitors | 0.2% of 360,000 active;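 further: 0% = vehicle wells and -100% = peptide control; nearly all actives have a fitted effect of over 45% in size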
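AMA1 (3D7) with his tag at 25 nM final met compounds first, then biotinylated RON2 peptide at 25 nM; detection used donor plus acceptor beads, 10 µg/mL apiece, read by AlphaScreen after 30 min at room temperature.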
AmpC inh no detg = inhibitors of E. coli AmpC beta-lactamase without detergent | AmpC nitrocefin hydrolysis, absorbance 480 nm, 0.0001% Triton | 0.52% of 330,000 active | AID 485341 | Potency, µM (highest dose often 57.1 µM), for the others: top-dose activity change, negative = inhibition, actives largely listed as inhibitors | P00811;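 further: plate controls were no compound for no effect and no enzyme for full effect; nearly all actives have a fitted effect of over 20% in size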
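20 mM phosphate pH 7.0 + 0.01% (detergent screen) or 0.0001% Triton X-100; 5.3 nM AmpC reagent; cpd preinc 15 min RT; nitrocefin (800 uM stock) to start; A480 q20 s × 4 min; Activity was normalised to no-enzyme and no-compound control wells.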
Marburg entry inh = inhibitors of Marburg virus binding or cell entry. Marburg virus pseudotyped entry inhibition, cell reporter. Potency, µM (top dose mostly 37.8 µM), for inactives: top-dose activity change, negative = inhibition, usual class: inhibitors. 1.8% of 300,000 active; calls by dose curve; tested in HEK293 cells
* = called active by the depositor; u = inconclusive; x = no result given; [ ] = remark or other dose. Only some compounds are listed: those with a hit (about 2.3% of all), similar ones and a draw of the others. Unless noted, the call rests on the fitted dose curve; in most records, active means well fitted curve in the direction sought with a large enough effect; inconclusive means small, poorly fitted or top-dose-only effect, or another doubt; inactive means no such curve, though single readings can be large; an effect the other way counts as inactive or inconclusive. Unless noted, on the % scale 0 is the no-effect control and ±100 the full control effect; potency means the concentration at half of the fitted maximal effect.

SMILES | AmpC inh detg | LASV entry inh | AMA1 RON2 block | AmpC inh no detg | Marburg entry inh
NC(=O)c1cn(C2OC(CO)C(O)C2O)c2ncnc(N)c12 (stereo not given) | 1.1% | 0.291µM* | 19.8% | -5.7% | 0.0731µM*
O=C(Cn1nc(Cc2cccnc2)c2ccccc2c1=O)Nc1ccc(F)c(Cl)c1 | 4.7% | -14.8%[46.1 µM] | x | x | u
Cc1cc(C)c(S(=O)(=O)Nc2ccc(-c3ccc(N4CCCCCC4)nn3)cc2)c(C)c1 | 24.4% | -11.7%[46.1 µM] | x | x | x
COc1ccc(CCNCc2c(C(=O)O)c(C)n(Cc3c(F)cccc3Cl)c2C)cc1OC | -8.9% | 8.4%[46.1 µM] | x | x | 0.8%[46.1 µM]
Cc1cccc(-c2nc(SCC(=O)Nc3ccc4c(c3)OCCO4)c(-c3ccccc3)[nH]2)c1 | 9.9% | u | x | x | u
Cc1sc2nc(COC(=O)c3ccc(O)cc3)[nH]c(=O)c2c1C | 3.0% | u | 3.0% | 14.1µM* | 11.5%[46.1 µM]
COCCCNCCOc1ccc(C(C)(C)c2ccccc2)cc1 | -3.9% | u | -14.4% | 82.9% | 16.4µM*
CCCCNc1c([N+](=O)[O-])cc(C)cc1[N+](=O)[O-] | -14.4% | 24.0% | 18.9µM* | -22.3% | 18.2%
Nc1nc2ccccc2n1CCOc1ccc(Cl)cc1 | u | 1.3% | -11.8% | -31.7% | u
COC(=O)Nc1nc2ccc(Oc3ccc(NC(=O)Nc4ccccc4)cc3)cc2[nH]1 | x | 3.15µM* | x | x | x
CCOc1ccccc1NC(=S)/C(=C(\[O-])c1ccc2c(c1)OCCO2)[n+]1ccc(CC)cc1 | -12.6% | 11.6% | 63.3% | 43.8% | 7.3µM*
Oc1cc(Nc2ccc(N3CCCCC3)cc2)cc2cccnc12 | -18.6% | x | x | -26.0% | x
COc1ccc2c(c1)C1(Nc3ccccc3-c3nc4ccccc4n31)C(=O)N2C (stereo not given) | -3.5% | -4.2% | -0.8% | -27.3% | -23.2%
Cn1cc(S(=O)(=O)N2CCN(c3ccccc3)CC2)c(=O)n(C)c1=O | -14.4% | x | 4.3% | 39.8µM* | x
CCn1nc([N+](=O)[O-])c(C(C#N)c2nc3ccccc3n2C)c(Cl)c1=O (stereo not given) | -11.5% | 1.5% | -11.9%[11.6 µM] | -36.4% | -28.3%
Cn1c(/C=C/c2ccc([N+](=O)[O-])o2)nc2ccccc2c1=O | 2.1% | 2.82µM* | 9.1% | -20.5% | u
CSc1ccc(CN2CCC(CO)(Cc3ccc(Cl)cc3)CC2)cc1 | -10.2% | 12.6µM* | -4.4% | 28.1% | u
CCC(=O)c1ccc(OCc2ccccc2)c(OC)c1 | 5.9% | u | 23.4% | 15.0% | u
Cc1ccccc1C(c1c(C)n(C)n(-c2ccccc2)c1=O)c1c(C)n(C)n(-c2ccccc2)c1=O | 10.6% | 19.3%[46.1 µM] | x | x | -14.1%[46.1 µM]
Cc1ccc(NC(=O)c2sc3nc[nH]c(=O)c3c2C)cc1C | 1.5% | 2.0%[46.1 µM] | x | x | x
Cc1ccc(C2(C)NC(=O)N(CC(=O)Nc3ccc(Cl)c(S(=O)(=O)N4CCCCC4)c3)C2=O)cc1 (stereo not given) | u | -26.6% | 25.7% | -39.3% | 11.2µM*
COc1cc2[nH]c(=O)n(CCCC(=O)NCc3ccc(Cl)cc3)c(=O)c2cc1OC | -1.5% | -1.7%[46.1 µM] | x | x | -3.4%[46.1 µM]
COc1ccc(N(CC(=O)NC2CC3CCC2C3)S(=O)(=O)c2ccccc2)cc1OC (stereo not given) | -2.0% | 8.91µM* | 24.5% | 65.4% | u
COc1ccc(CCC(=O)N/N=C/c2ccc3c(c2)OCO3)cc1 | x | 0.1µM* | 8.3% | x | 8.4%
COc1ccc(COC(=O)N/N=C2\C[C@@H](O)[C@@H](O)[C@@H]3[C@@H]4C(=O)N(c5cccc(Oc6ccccc6)c5)C(=O)[C@@H]4CC[C@@H]23)cc1 | x | x | x | x | 9.0%[14.2 µM]
SMILES | AmpC inh detg | LASV entry inh | AMA1 RON2 block | AmpC inh no detg | Marburg entry inh
CC(C)N1C(=O)/C(=C/c2nc3ccccc3c(=O)n2-c2ccccc2)c2ccccc21 | 4.8% | 10µM* | -9.7% | 42.5% | u
Cc1ccccc1-c1nc(CN2CCC(C(=O)NCc3ccccc3Cl)CC2)c(C)o1 | -4.6% | 0.5%[46.1 µM] | x | x | 7.6%[46.1 µM]
COc1cccc(C(=O)NC(C)c2cccc3ccccc23)c1OC (stereo not given) | 6.3% | u | 0.8% | -12.5% | 5.62µM*
Cc1nc(-c2cccc(NC(=O)COc3ccc(Cl)cc3)c2)cs1 | -1.6% | u | -11.7% | -38.0% | 12.6µM*
CCCCCOc1ccc2oc(=O)c3c(c2c1)CCCN3C(=O)CN1CCCC(C(=O)OCC)C1 (stereo not given) | -2.6% | 9.2µM* | 6.1% | 182.3% | u
COc1ccc(-c2nc3c(c4c2C[C@H](c2ccccc2)OC4)CN(C(=O)NCc2ccco2)CC3)c(C)c1 | x | -14.5%[14.3 µM] | x | x | -28.5%[14.2 µM]
CC1=CC2C(C(O)CC3(C)C2CC(C)C32OCOC23COCO3)C2(C)C/C(=C\O)C(=O)C=C12 (stereo not given) | x | u | 57.1% | x | 7.94µM*
Cc1cccc(NC(=O)Nc2ccc(S(N)(=O)=O)cc2)c1 | 1.7% | -1.1%[46.1 µM] | -13.1% | -44.5% | 6.9%[46.1 µM]
O=C(C1CCCCC1)N(Cc1cccnc1)c1nc2ccc(Cl)cc2s1 | 4.1% | 19.0%[46.1 µM] | x | x | x
CC(C)=CCN1C(=O)C2(CC(C)=C[C@@H](C)O2)c2c(Br)cccc21 (stereo not given in full) | x | x | x | x | 11.3%[14.2 µM]
O=C(NCc1ccccn1)c1nn(-c2ccccc2Cl)nc1CO | 23.4% | 27.0%[46.1 µM] | x | x | 0.3%[46.1 µM]
Cc1csc2nc(-c3ccc(NS(=O)(=O)c4cc(F)ccc4F)cc3)cn12 | -0.8% | 14.7%[46.1 µM] | x | x | x
N#Cc1cn(C2OC(CO)C(O)C2O)c2ncnc(N)c12 (stereo not given) | x | 0.631µM* | -10.1% | x | u
COc1ccc2oc(/C=C/N(C)C)c(C(=O)c3ccc(Cl)cc3)c2c1 | -3.0% | u | -0.2% | -56.0% | 20.6µM*
CCN(C(=O)c1ccco1)c1nc(CC(=O)Nc2ccc(Cl)cc2)cs1 | -10.2% | -25.0% | 8.4% | -33.7% | -27.1%
CCOC(=O)C1CCN(c2cc(=O)n(-c3ccc(OC)cc3)c(=O)[nH]2)CC1 | u | x | 0.3% | 3.55µM* | x
CCN1C(=O)C[C@H](N2CCN(c3ccc(OC)cc3)CC2)C1=O | x | x | x | x | 10.1%
Cc1ccc(NC(=O)CSc2nc(NS(=O)(=O)c3ccccc3)cc(=O)[nH]2)cc1 | -3.7% | 4.7% | 5.2% | -23.8% | u
CCOC(=O)c1c(CN2CCOCC2)n(-c2ccccc2)c2cc(Br)c(OC)cc12 | 1.6% | 9.2µM* | -11.6% | 29.6% | u

Compound activity as filed in PubChem BioAssay.
